GLS inh: qHTS for Inhibitors of Glutaminase (GLS). GLS enzymatic activity, qHTS titration. Potency, µM (doses to about 45.5 µM), hits mostly inhibitors. 0.21% of 410,000 active. AID 624170, 2012
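hKGA in 45 mM KH2PO4 pH 8.2, 0.02% Tween-20 with pin-transferred compounds; 1 mM L-glutamine (stock) plus glutamate oxidase/HRP/Amplex Red coupling added. Fluorescence read initially and after 30 min at RT.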
HP1b chromo inh: HTS for Inhibitors of HP1-beta Chromodomain Interactions with Methylated Histone Tails; Chromobox protein homolog 1 (Homo sapiens), P83916; 0.56% of 390,000 active; AlphaScreen HP1-beta / biotin-H3K9me3 peptide binding; AID 540317, 2011; Potency, µM (titrated, usually from 114 µM), usual class: inhibitors; also: nearly all actives have a fitted effect of over 70% in size
Target sequence (P83916 whole entry, looked up): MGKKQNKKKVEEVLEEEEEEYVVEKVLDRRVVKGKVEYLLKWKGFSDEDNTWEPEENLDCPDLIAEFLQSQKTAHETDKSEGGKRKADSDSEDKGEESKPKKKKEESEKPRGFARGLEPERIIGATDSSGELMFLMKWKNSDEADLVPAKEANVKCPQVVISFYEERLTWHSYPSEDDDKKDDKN
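Compound inhibition of the preformed complex between 50 nM HP1-beta and 50 nM biotinylated H3K9me3 peptide was read by AlphaScreen. Buffer was PBS pH 7.4 with 0.01% Tween-20. Incubations ran 30 min at room temperature, with 10 ug/mL donor/acceptor beads.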
L3MBTL1 inh: qHTS Assay for the Inhibitors of L3MBTL1; Lethal(3)malignant brain tumor-like protein 1 (Homo sapiens), Q9Y468; AlphaScreen L3MBTL1–H3K9me1 peptide binding; Potency, µM (doses to about 57.1 µM), most hits filed as inhibitors; 0.66% of 230,000 active; AID 485360, 2010; also: nearly all actives have a fitted effect of over 60% in size
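AlphaScreen assay: L3MBTL1 (50 nM final) was preincubated 30 min at room temperature with biotinylated H3(1-15)K9me1 peptide (75 nM final), then 30 min with library compounds; streptavidin donor and nickel chelate acceptor beads (10 ug/mL final) added, 30 min dark.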
G9a inh: qHTS Assay for Inhibitors of Histone Lysine Methyltransferase G9a; Potency, µM (doses to about 102 µM), actives largely listed as inhibitors; AID 504332, 2011; 8.8% of 350,000 active; Histone-lysine N-methyltransferase EHMT2 (Homo sapiens), Q96KQ7; G9a H3K9 monomethylation, AlphaScreen, 2 h; also: nearly all actives have a fitted effect of over 75% in size
Target sequence (Q96KQ7 913-1193 limits assumed): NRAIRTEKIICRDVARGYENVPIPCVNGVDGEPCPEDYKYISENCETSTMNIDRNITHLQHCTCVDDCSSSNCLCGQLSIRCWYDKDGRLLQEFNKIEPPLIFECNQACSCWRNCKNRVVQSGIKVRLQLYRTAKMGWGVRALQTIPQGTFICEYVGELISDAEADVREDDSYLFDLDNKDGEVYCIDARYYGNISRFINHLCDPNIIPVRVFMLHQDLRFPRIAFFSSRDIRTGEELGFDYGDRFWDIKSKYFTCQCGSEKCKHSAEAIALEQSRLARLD
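Signal arises when biotinylated H3K9 peptide, once monomethylated, bridges streptavidin donor and antibody-captured acceptor beads. Enzyme at 20 nM was preincubated 15 min with test compounds; peptide 500 nM and SAM 20 uM then reacted for 2 h.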
JMJD2A Tudor: qHTS Assay for Inhibitors of JMJD2A-Tudor Domain. Lysine-specific demethylase 4A (Homo sapiens), O75164. AlphaScreen JMJD2A-Tudor / H3K4me3 peptide binding. Potency, µM (series often up to 114 µM), hits mostly inhibitors. 4.4% of 390,000 active. AID 504339, 2011; also: nearly all actives have a fitted effect of over 50% in size
BAZ2B inh: qHTS Assay for Inhibitors of BAZ2B | Bromodomain adjacent to zinc finger domain protein 2B (Homo sapiens), Q9UIF8 | AlphaScreen BAZ2B-H3K14Ac peptide displacement | Potency, µM (top dose mostly 114 µM), usual class: inhibitors | 4.4% of 360,000 active | AID 504333, 2011; also: nearly all actives have a fitted effect of over 60% in size
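Protein-peptide AlphaScreen: BAZ2B 50 nM, b-H3K14Ac 50 nM, 1x PBS pH 7.4 + 0.01% Tween-20. Preincubation 30 min RT; cpd 30 min RT (top 110 uM); beads 20 min RT, light-protected.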
A number is an active result; i = inactive; ? = inconclusive; nt = no result shown; ! = repeats disagree; [ ] = remark or other dose. Rows were chosen to be rich in hits. Some 10% of all compounds tested hit in one or more screens of this group. Calls follow the shape of the dose curve; as a rule, active = well fitted curve in the direction sought with a large enough effect; inconclusive = small, poorly fitted or top-dose-only effect, or another doubt; inactive = no such curve, though single readings can be large; an effect the other way counts as inactive or inconclusive.

SMILES	GLS inh	HP1b chromo inh	L3MBTL1 inh	G9a inh	JMJD2A Tudor	BAZ2B inh
N#Cc1cccc(S(=O)(=O)NCC(=O)NCc2ccc3c(c2)OCO3)c1	i	i	i	?	i	i
COc1ccc(C(c2sc3nc(C)nn3c2O)N2CCC(C(N)=O)CC2)cc1OC (stereo not given)	i	i	i	50µM	i	i
CN1C(=O)/C(=C/c2ccc(C(=O)Nc3ccc(O)cc3C(=O)O)cc2)SC1=S	?	45µM	nt	i[0.0925 µM]	45µM	22µM
O/N=C/c1ccc2cccc(OCc3ccccc3)c2n1	i	i	nt	20µM	i	i
CCC(CC)C(=O)NCCCN1CCOCC1	i	i	i	i	i	i
CCOc1ccc(NC(=O)CN2CCN(c3ccc(F)cc3)CC2)cc1	i	i	nt	i	?	i
CCOC(=O)c1ccc2c(c1)N(Cc1ccc(F)cc1Cl)C(=O)c1ccccc1S2	i	i	nt	i	i	i
COc1cccc(N2CCN(C(=O)c3ccc4ccccc4c3)CC2)c1	i	i	i	50µM	?	i
S=C(c1ccc(Cl)cc1)N1CCN(Cc2ccccc2)CC1	i	i	i	i	i	?
CCOc1ncccc1C(=O)OCC(=O)c1c(N)n(C)c(=O)n(C)c1=O	i	i	i	i	i	i
O=C1CCc2cc([S+](=O)([O-])NC3CCOCC3)ccc2N1	nt	nt	nt	nt	i	nt
CC(C)CCn1nnnc1C(c1ccc(N(C)C)cc1)N1CCN(C(=O)c2ccco2)CC1 (stereo not given)	i	i	i	50.1µM	?	?
COc1ccccc1CCNC(=O)c1ccccc1SCC(=O)N1CCCC1	i	i	i	i[12.7 µM]	i	i
CCOC(=O)CCCCC(=O)c1[nH]c(=O)[nH]c1CSc1nc(-c2ccccc2)c(C#N)c(=O)[nH]1	i	i	i	?	?	35µM
COc1cc(/C=C2/SC(=S)N(CCC(=O)N3CCN(C)CC3)C2=O)cc(OC)c1OC	i	nt	nt	nt	nt	nt
COc1ccc2nc3cc(Cl)ccc3c(Nc3cc(CN4CCCC4)c(O)c(CN4CCCC4)c3)c2n1	nt	nt	nt	?	nt	40µM
CCS(=O)(=O)c1ccc2oc(Nc3cc(Cl)ccc3OC)nc2c1	i	i	nt	35µM	i	i
O=C(O)CSc1nc(-c2ccccc2)c(-c2ccccc2)[nH]1	i	i	i	50µM	?	i
CC1=C(C(=O)Nc2ccccc2)C(c2ccc(O)cc2)n2nc(-c3ccc(Cl)cc3)nc2N1 (stereo not given)	i	i	nt	i	i	?
COc1ccc(NC(=O)c2ccc(-c3ccc([N+](=O)[O-])cc3)o2)cc1OC	i	i	i	79µM	?	?
COc1ccc(C(C)NC(=O)c2ccccc2)cc1 (stereo not given)	i	i	nt	i	i	i
COC(=O)c1c(SC)nc2ccccc2c1OCc1ccccc1Cl	i	i	nt	i	i	i
COc1ccc2c(c1)cc1c(=O)n(CC(=O)NC3CC3)nc(C)n12	i	i	nt	i	i	i
S=c1[nH]c2ccc(Cl)cc2[nH]1	i	?	i[11.4 µM]	1.6µM	45µM	i
CCOC(=O)C1CCN(C(=O)Cn2nc(CC)n3c(cc4occc43)c2=O)CC1	i	i	nt	i	i	i
CCOc1cc2[nH]c(=S)n(CC3CCCN3CC)c(=O)c2cc1OCC (stereo not given)	i	i	i[11.4 µM]	?	?	i
COc1ccc(Nc2nc(-c3cc4cccc(OC)c4oc3=O)cs2)cc1	i	i	i	45µM	i	?
COc1cc(/C=N/NC(=O)c2ccoc2C)ccc1O	i	i	i	50µM	i	i

Assay outcomes (PubChem BioAssay)
